Reference: PubChem BioAssay (NCATS)
Results filed as inconclusive are left out. Active and inactive are the calls of the source. Calls come from the whole dose curve; as a rule, active = well fitted cell-killing curve with a large enough effect; inconclusive = small, poorly fitted or top-dose-only effect, or effect the other way; inactive = no such curve, though single readings can be large or run the other way.

Experiment: qHTS assay to identify small molecule inhibitors of chordoma cells - UCH-1 (AID 1259355); note: nearly all actives have a fitted effect of over 55% in size
Details: UCH-1 chordoma viability, CellTiter-Glo, 48 h, combination; series mostly up to 46.1 µM; activity, negative = inhibition: at the top concentration
Text: NIH Chemical Genomics Center [NCGC]
Chordoma is a rare and slow growing tumor that can occur anywhere along the spine, from the base of the skull to the tailbone. Current treatment options for chordoma is surgery and radiation therapy for those who are not candidates for surgery. But chordomas tend to return in the same location or surrounding areas of the original tumor after surgery and/or radiation. Chemotherapy can slow down the progression of the tumor. As chordoma is slow growing, the general cytotoxic agents that kill fast growing cells are ineffective, and some patients have been reported to respond to molecularly targeted drugs.
NCATS Pharmaceutical Collection (NPC) containing approximately 3000 clinically approved and investigational drugs were used to screen at 15 concentrations in a chordoma cell lines, UCH-1, to identify small molecule compounds that can inhibit chordoma cell growth.
NCGC Assay Protocol Summary:
Human chordoma cell line UCH-1 was dispensed at 800 per well in 4uL of culture medium into white solid bottom 1536-well plates (Corning Life Sciences, Corning, NY) using a Multidrop Combi (Thermo Scientific, Waltham, MA) dispenser. The assay plates were incubated at 37 C and 5% CO2 for an overnight, and then 23nL of compounds dissolved in DMSO and positive control were transferred using a Pintool station (Wako, San Diego, CA). Compound treatment was followed by the addition of 1uL of the combination compounds (1uM Auranofin, 500nM each of Camptothecin, Doxorubicin, Rubitecan, and Topotecan) and assay medium to each well of the assay plates using Flying Reagent Dispenser (FRD, Aurora Discovery, San Diego, CA). The assay plates were incubated at 37 C and 5% CO2 for 48hr. Then 5uL of CellTiter-Glo reagent (Promega Corporation, Madison, WI) was added to each well of the assay plates using FRD. After 30min incubation at room temperature, the luminescence signal was quantified using a ViewLux plate reader (PerkinElmer, Shelton, CT).
% is set by controls: 0 for no effect and ±100 for the full control effect; potency is the fitted concentration of half-maximal effect.

Compound	activity, negative = inhibition	Potency
O=C(O)COc1ccccc1	-18.7% (inactive)	–
Cc1cc(O)ccc1Cl	-14.4% (inactive)	–
CCCCc1ccc(C(=O)O)nc1	-22.1% (inactive)	–
C[C@]12N[C@H](Cc3ccccc31)c1ccccc12	-12.2% (inactive)	–
O=C(O)C(Cl)Cl	-17.6% (inactive)	–
CC(=O)[O][Hg][c]1ccccc1	–	7.08 µM (active)
COC(C)(C)CCCC(C)C/C=C/C(C)=C/C(=O)OC(C)C (stereo not given)	-26.8% [at 46.1 µM, with auranofin plus four topoisomerase inhibitors] (inactive)	–
NC(=O)CN1CC(O)CC1=O (stereo not given)	3.26% (inactive)	–
C[C@]12CCC(=O)C(O)=C1CC[C@@H]1[C@H]3CCC(=O)[C@@]3(C)CC[C@@H]12	0.435% (inactive)	–
c1ccc(C2(c3ccccc3)CC2C2=NCCN2)cc1 (stereo not given)	-18.3% (inactive)	–
CN1C2CCC1CC(OC(=O)c1cc(Cl)cc(Cl)c1)C2 (stereo not given)	-21.6% (inactive)	–
CC(Cc1ccc(O)cc1)NCC(O)c1cc(O)cc(O)c1 (stereo not given)	2.38% (inactive)	–
CC(C)NC(C)Cc1ccc(I)cc1 (stereo not given)	-12.4% (inactive)	–
NC1=NC(=O)N2CC12 (stereo not given)	-13.6% (inactive)	–
C[N+](C)(C)CC(=O)O	4.95% (inactive)	–
CCCCCCCCCC(CC)c1ccc(S(=O)(=O)O)cc1 (stereo not given)	-10.6% [at 46.1 µM, with auranofin plus four topoisomerase inhibitors] (inactive)	–
COC(=O)c1cncn1C(C)c1ccccc1 (stereo not given)	-3.22% (inactive)	–
O=[N+]([O-])c1ccc([As](=O)(O)O)cc1	-6.53% (inactive)	–
CN[C@@H]1C[C@@H](c2ccc(Cl)c(Cl)c2)c2ccccc21	25.4% (inactive)	–
CN(C)[C@@H]1C(=O)C(C(N)=O)=C(O)[C@@]2(O)C(=O)C3=C(O)c4c(O)cccc4[C@@](C)(O)[C@H]3[C@H](O)[C@@H]12	–	inactive
Cc1ccc(Cl)c(O)c1	0.147% (inactive)	–
O=C1C(I)=CC(=C(c2cc(I)c(O)c(I)c2)c2ccccc2C(=O)O)C=C1I	-11.5% (inactive)	–
CCCN1CCC[C@H](c2cccc(O)c2)C1	0.12% (inactive)	–
CN[C@@H](C)[C@H](O)c1ccccc1	26.1% (inactive)	–
CC[N+]1(CCOC(=O)C(O)(c2ccccc2)c2ccccc2)CCCCC1	-5.27% (inactive)	–
